# NadD block: inhibitors of S. aureus NadD, primary screen, biochemical, colorimetric, uHTS. purified NadD enzyme, colorimetric absorbance read-out. inhibition, % at 20 µM. 360,000 compounds, 0.78% hits; in the data active = inhibition above about 26%
# GC-A act: GC-A stimulated cGMP production enhancers – HEK293 GC-A cells, cGMP TR-FRET, EC30 ANP, primary screen. 0% at EC30 ANP, 100% saturating ANP. activation, % at 10 µM. 370,000 compounds, 0.14% hits. AID 1671463, 2021; in the data active = activation above about 40%
# Target sequence (P16066 whole entry, looked up): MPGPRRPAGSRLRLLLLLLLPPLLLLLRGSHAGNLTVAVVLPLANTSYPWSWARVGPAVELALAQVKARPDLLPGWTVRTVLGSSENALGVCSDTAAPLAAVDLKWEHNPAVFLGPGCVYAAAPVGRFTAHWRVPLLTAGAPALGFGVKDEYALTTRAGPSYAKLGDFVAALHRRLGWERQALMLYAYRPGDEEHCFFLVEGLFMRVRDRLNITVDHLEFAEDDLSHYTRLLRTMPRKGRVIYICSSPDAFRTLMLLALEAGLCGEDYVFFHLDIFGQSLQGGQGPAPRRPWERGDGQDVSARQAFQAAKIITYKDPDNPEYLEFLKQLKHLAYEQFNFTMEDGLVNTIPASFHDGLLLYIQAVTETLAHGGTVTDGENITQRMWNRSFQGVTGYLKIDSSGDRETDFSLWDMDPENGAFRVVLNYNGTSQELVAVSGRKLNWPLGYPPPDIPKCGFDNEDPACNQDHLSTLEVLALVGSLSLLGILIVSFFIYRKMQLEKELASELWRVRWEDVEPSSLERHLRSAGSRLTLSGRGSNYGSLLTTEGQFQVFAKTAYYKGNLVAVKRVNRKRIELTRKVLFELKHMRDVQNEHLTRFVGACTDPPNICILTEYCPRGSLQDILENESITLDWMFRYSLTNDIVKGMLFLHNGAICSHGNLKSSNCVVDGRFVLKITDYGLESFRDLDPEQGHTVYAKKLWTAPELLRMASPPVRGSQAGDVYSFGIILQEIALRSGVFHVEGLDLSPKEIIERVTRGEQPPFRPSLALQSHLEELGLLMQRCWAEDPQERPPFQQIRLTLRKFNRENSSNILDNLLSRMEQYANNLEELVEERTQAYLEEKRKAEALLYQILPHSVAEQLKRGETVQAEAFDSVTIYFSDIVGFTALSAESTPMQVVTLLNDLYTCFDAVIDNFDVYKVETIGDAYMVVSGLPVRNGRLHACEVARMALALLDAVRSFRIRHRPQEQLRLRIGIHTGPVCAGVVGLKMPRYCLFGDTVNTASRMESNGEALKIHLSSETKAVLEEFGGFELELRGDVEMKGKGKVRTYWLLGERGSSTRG
# Neddylation inh: inhibitors of cullin neddylation, primary screen, biochemical, TR-FRET, uHTS, NAE and Ubc12. 360,000 compounds, 0.58% hits. NEDD8-conjugating enzyme Ubc12 (Homo sapiens) + NEDD8-activating enzyme E1 regulatory …. inhibition, % at 25 µM; in the data active = inhibition above about 36%
# GC-B act: human GC-B receptor activators, primary screen, HEK293 GC-B cells, cGMP TR-FRET, EC30 CNP | Atrial natriuretic peptide receptor 2 (Homo sapiens), P20594 | 0% at EC30 CNP, 100% saturating CNP | activation, % at 10 µM | 370,000 compounds, 0.11% hits;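 active = activation at 10 µM reaching about 35% in either raw or pattern-adjusted values, limit read from the data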
# NadD inh conf: inhibitors of S. aureus NadD, confirmation, biochemical, colorimetric, single concentration; shares compounds with NadD block; purified S. aureus NadD, colorimetric enzyme assay; inhibition, % at 20 µM; 2,000 compounds, 13% hits; AID 624309, 2012; in the data active = inhibition mostly above about 42%, no sharp cut-off; inactive = mostly below about 42%
# Neddyl inh conf: blockade of NEDD8 conjugation to cullin – biochemical, TR-FRET, single concentration, confirmation; 1,800 compounds, 13% hits; shares compounds with Neddylation inh; calls only at 25 µM; AID 652217, 2013; TR-FRET cullin neddylation biochemical assay; in the data active = inhibition above about 40%;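 note: neddylation substrate is the cullin 1 ring ligase complex with SKP2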
# Hits are given with their value; n = inactive; x = no result shown; + = active, no number. A selection: hits, their analogues and other compounds. The true share with any hit is near 1.5%.
SMILES,NadD block,GC-A act,Neddylation inh,GC-B act,NadD inh conf,others
CCOC(=O)c1c(NC(=O)CSc2nnc(-c3c[nH]c4ccccc34)n2C)sc2c1CCCC2,33,n,n,n,n,
C[C@@H]1CN([C@@H](C)CO)C(=O)c2cc(C#CC3CCCCC3)cnc2O[C@@H]1CN(C)S(=O)(=O)c1ccc(F)cc1,75.4,n,n,n,n,
CCOc1ccc(CCN2C(=S)N([C@@H](Cc3ccccc3)CN3CCC[C@@H]3CN3C(=S)NC[C@@H]3Cc3ccc(O)cc3)C[C@@H]2CC(C)C)cc1,31,n,n,n,n,
CC1(CC(=O)N/N=C/c2ccc(-c3ccc(C(=O)O)cc3)o2)OCCO1,n,n,n,n,x,
Cc1ccccc1S(=O)(=O)N1CCCc2nc(-c3ccccc3)ccc21,x,n,x,n,x,
CN(C)CCCNC(=S)N(CCCN(C)C)Cc1cc2cc3c(cc2[nH]c1=O)OCO3,n,n,n,n,x,
CCOc1ccc(CCN2C(=S)N([C@@H](Cc3ccc(O)cc3)CN3CCCC3CN3C(=S)NC[C@@H]3Cc3ccc(O)cc3)C[C@@H]2CC(C)C)cc1 (some centres not stated),43,n,n,n,n,
CS(=O)(=O)N1c2ccccc2C[C@H]1Cc1cc2ccccc2o1,x,n,x,n,x,
O=[N+]([O-])c1ccccc1/C=C/C=N/n1c(-c2cc(-c3ccccc3)n[nH]2)n[nH]c1=S,42,n,81,n,n,Neddyl inh conf=n
COc1ccc2c(c(-c3ccccc3)cn2C)c1-c1ccccc1,x,n,x,n,x,
O=C(/C=C/c1ccc(Br)cc1)NC(=S)Nc1ccc(S(=O)(=O)Nc2nccs2)cc1,54,n,n,n,n,
CC1(C)CC(=O)C2=C(C1)c1c(ccc3ccccc13)NC2c1ccc(Br)o1 (configuration not stated),37,n,43,n,n,Neddyl inh conf=n
COc1ccc(/C=C2/C(=O)ON=C2C)cc1Cl,n,n,n,n,x,
COC(=O)[C@]12C[C@H](CC(=O)N3CCCCC3)C(=O)N(Cc3ccco3)C1=C[C@H](C1CCCC1)O[C@@H]2C,x,n,x,n,x,
Cc1nc(-c2ccccc2)ccc1C(=O)O,n,n,n,n,x,
Cc1ccc(Cl)cc1N1CCN(S(=O)(=O)c2ccc3c(c2)CC(=O)N3C)CC1,28.5,n,n,n,n,
CC(=O)Nc1cccc(-c2cn3ccc(C)cc3n2)c1,n,n,x,n,x,
Cc1ccc(-c2cc(-c3nnc(SCC(=O)Nc4nccs4)n3N)[nH]n2)cc1,x,n,x,n,x,
Cc1ccc(NC2(C(N)=O)CCCC2)cc1,n,n,n,n,x,
c1ccc(CC(Nc2cccnc2)c2ccccc2)cc1 (configuration not stated),x,n,x,n,x,
COc1cc2c(cc1[N+](=O)[O-])-c1ccc([N+](=O)[O-])cc1C2=NNC(N)=S,48,x,n,x,n,
C=CC[C@@]1(c2ccc(Br)cc2OC)Oc2ccccc2-c2nccnc21,x,n,x,n,x,
Cc1ccc(C(=O)c2oc3ccccc3c2NC(=O)c2cc(-c3cc(C)ccc3O)n[nH]2)cc1,39,n,40,n,n,Neddyl inh conf=n
CCOC(=O)Cc1csc(NC(=O)c2sc3nc4c(C)cc(C)cc4cc3c2N)n1,40,n,n,n,n,
CSc1nc(SCCO)c2sc3nc(-c4ccco4)c4c(c3c2n1)CC(C)(C)OC4,60,n,n,n,n,
SMILES,NadD block,GC-A act,Neddylation inh,GC-B act,NadD inh conf,others
O=c1[nH]c(C2CCN(S(=O)(=O)c3ccc(F)cc3)CC2)nc2c1nnn2Cc1ccc2c(c1)OCCO2,30.1,n,n,n,n,
C[C@@H](NC(=O)C[C@H]1CC[C@H]2[C@@H](COc3ccc(NC(=O)Nc4ccccc4)cc3C(=O)N2C)O1)c1ccccc1,x,n,x,n,x,
COC(=O)c1cc(C(c2ccccc2O)C2CCCO2)n2cccc(C(C)(C)C)c12 (configuration not stated),x,n,x,n,x,
Cc1c([N+](=O)[O-])cc(S(=O)(=O)Nc2ccc(-c3ccc(N4CCCC4)nn3)cc2)cc1[N+](=O)[O-],57,n,n,n,n,
COCC(=O)N[C@@H]1C[C@@H]2O[C@H](CO)CC[C@@H]2O[C@@H]1CCc1ccc(-c2ccccc2)cc1,x,n,x,n,x,
Clc1ccc(-c2ccc(-c3nn4c(-c5ccco5)nnc4s3)o2)cc1,35,n,42,n,n,Neddyl inh conf=n
Cc1cc(NS(=O)(=O)c2ccc(NC(=O)c3cc4c(=O)n5ccccc5nc4s3)cc2)nc(C)n1,31,n,66,n,n,Neddyl inh conf=+
C[C@]12c3[nH]c4ccc(Cl)cc4c3CCN1C(=O)[C@@H](CC(=O)NCCCn1ccnc1)C[C@@H]2C(=O)N1CCCCC1,n,n,n,n,x,
COC(=O)c1cccc(Cn2ccc3ccc(-c4ccc5ccn(C(=O)c6ccccc6OC)c5c4)cc32)c1,x,n,x,n,x,
CCc1nc(N2CCN(C(C)=O)CC2)c(C#N)c2c1COC(C)(C)C2,n,n,x,n,x,
CC(C)Nc1nc(NCCN2CCCC2)c2sc(-c3ccccc3)cc2n1,34,n,n,n,n,
O=C1c2ccccc2C(Nc2ccc(F)c(Cl)c2)N1Cc1ccco1 (configuration not stated),n,n,n,n,x,
Cc1ccc(-n2[nH]c(C)c(C=Nc3ccc(S(=O)(=O)Nc4nccs4)cc3)c2=O)cc1C,41.8,n,n,n,51.8,
CCNc1nc(C)cc(COC)c1C#N,n,n,x,n,x,
Cc1ccc(Cn2c(C(C)Nc3nc(-c4ccc(F)cc4)cs3)nc3cc(C(=O)NCCCO)ccc32)cc1 (configuration not stated),n,n,n,n,x,
O=C(Cc1cccc2ccccc12)N/N=C/c1ccc2cccc(O)c2n1,30,n,n,n,n,
Cc1ccc(Cc2c(-c3ccc(C#N)cc3)nc3ccc(Br)cn23)cc1,n,n,n,n,x,
COC(=O)C1=C(C)N(Cc2cccc(C(F)(F)F)c2)C(=NCc2ccc(OC)cc2)NC1c1ccccc1 (configuration not stated),x,n,x,n,x,
CCN(CC)CCOC(=O)c1ccc(N/C=C(/C#N)c2nc(-c3ccc(OC)cc3)cs2)cc1,32,n,62,n,n,Neddyl inh conf=n
C/C(=N\NC(=O)c1cccc(N/N=C(\C)c2ccc([N+](=O)[O-])cc2)c1)c1ccc([N+](=O)[O-])cc1,33.1,n,n,n,n,
CCCC#Cc1ccc(CC[C@H]2O[C@H]3CC[C@H](CO)O[C@H]3C[C@H]2NC(=O)CN2CCOCC2)cc1,x,n,x,n,x,
COc1ccc(NC(=O)CSc2nc3c(cc2C#N)CN(C)CC3)cc1,30.4,n,n,n,n,
CNc1nc2c(C)cccn2c(=O)c1C=NCc1ccccc1,n,n,n,n,x,

# Compound activity as filed in PubChem.
